From PubChem BioAssay (EPA / NIEHS)
Results filed as inconclusive are left out. Calls of active or inactive are those of the source. How the source made its calls, unless noted: active means hit-call score of the fitted dose curve at least 0.9, where 1 is the maximum; inconclusive means response in the unintended direction; inactive means score below 0.9.

What was measured:
[1] = target: mouse Estrogen Receptor alpha (Era), Esr1 (gene 13982) (UniProt P19785); experiment: NVS_NR_mERa: NovaScreen (NVS) Nuclear Receptor Binding Assay for mouse Estrogen Receptor alpha (Era) (AID 2283378);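 further: hit means loss of bound radioligand signal relative to DMSO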
Sequence of mouse Estrogen Receptor alpha (Era), Esr1 (gene 13982) (P19785 whole entry, looked up): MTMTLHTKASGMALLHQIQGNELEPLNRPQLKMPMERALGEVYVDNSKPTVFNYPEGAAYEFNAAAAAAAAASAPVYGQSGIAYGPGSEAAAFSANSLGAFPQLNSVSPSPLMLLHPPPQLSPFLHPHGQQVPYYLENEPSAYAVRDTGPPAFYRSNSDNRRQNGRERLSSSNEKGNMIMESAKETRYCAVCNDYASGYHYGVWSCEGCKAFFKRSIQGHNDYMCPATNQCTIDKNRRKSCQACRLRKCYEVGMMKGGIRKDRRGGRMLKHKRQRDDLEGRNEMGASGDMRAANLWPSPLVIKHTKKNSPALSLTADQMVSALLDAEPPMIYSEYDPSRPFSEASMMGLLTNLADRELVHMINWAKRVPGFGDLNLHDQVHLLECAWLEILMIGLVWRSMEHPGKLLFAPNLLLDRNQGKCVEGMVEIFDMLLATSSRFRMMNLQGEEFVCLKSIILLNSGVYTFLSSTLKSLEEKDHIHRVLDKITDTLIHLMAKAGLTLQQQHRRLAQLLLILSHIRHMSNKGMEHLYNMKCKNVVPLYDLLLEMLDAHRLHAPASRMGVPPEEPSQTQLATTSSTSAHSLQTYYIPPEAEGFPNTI
Summary of the method: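 Extracted mouse Era incubated with tritiated or iodinated radioligand plus test chemical, 18 h. Bound fraction separated on filters, counted by scintillation. DMSO = negative control/baseline; duplicate single-point at 25 uM, then concentration-response follow-up.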

[2] = target: Estrogen receptor (Homo sapiens) (UniProt P03372); experiment: OT_ERa_GFPERaERE_0480: Odyssey Thera (OT) 8-hour HeLa Transcription Induction Assay for Estrogen Receptor (AID 2283381; active means hit-call score of the fitted dose curve at least 0.9, where 1 is the maximum; inactive means score below 0.9)
Sequence of Estrogen receptor (Homo sapiens) (P03372 whole entry, looked up): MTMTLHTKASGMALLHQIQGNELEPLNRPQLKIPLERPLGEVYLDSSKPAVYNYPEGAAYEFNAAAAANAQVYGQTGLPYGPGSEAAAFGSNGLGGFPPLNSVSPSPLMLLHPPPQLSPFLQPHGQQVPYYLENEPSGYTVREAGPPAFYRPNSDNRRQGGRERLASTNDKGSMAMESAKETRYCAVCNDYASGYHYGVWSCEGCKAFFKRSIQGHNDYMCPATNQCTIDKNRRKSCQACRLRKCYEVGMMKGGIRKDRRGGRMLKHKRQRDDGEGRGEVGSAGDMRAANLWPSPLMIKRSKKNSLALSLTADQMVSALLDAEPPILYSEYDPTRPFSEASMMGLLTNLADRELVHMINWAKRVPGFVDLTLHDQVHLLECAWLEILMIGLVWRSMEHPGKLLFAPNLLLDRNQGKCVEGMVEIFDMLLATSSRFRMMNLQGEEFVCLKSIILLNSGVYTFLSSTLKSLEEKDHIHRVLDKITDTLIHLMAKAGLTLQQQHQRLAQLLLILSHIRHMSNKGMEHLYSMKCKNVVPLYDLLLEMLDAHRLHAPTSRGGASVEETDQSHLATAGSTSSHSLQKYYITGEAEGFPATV
Summary of the method: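 HeLa cells expressing GFP reporter under estrogen response element, imaged 8 h after dosing. GFP induction quantified by high-content fluorescence microscopy image analysis; gain of signal fitted versus DMSO.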

[3] = target: Estrogen receptor (Homo sapiens) (UniProt P03372); experiment: OT_ERa_GFPERaERE_0120: Odyssey Thera (OT) 2-hour HeLa Transcription Induction Assay for Estrogen Receptor (AID 2283382)
Summary of the method: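 HeLa cells were dosed for 2 h, then GFP reporter induction was quantified by fluorescence microscopy with high-content image analysis. Gain of signal fitted against DMSO baseline.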

[4] = target: Retinoic acid receptor RXR-alpha (Homo sapiens) (UniProt P19793); experiment: OT_NURR1_NURR1RXRa_1440: Odyssey Thera (OT) 24-hour HEK293T Protein Complementation Assay for Nurr1/retinoid X receptor (RXR) (AID 2283386)
Sequence of Retinoic acid receptor RXR-alpha (Homo sapiens) (P19793 whole entry, looked up, the tested form may be a part): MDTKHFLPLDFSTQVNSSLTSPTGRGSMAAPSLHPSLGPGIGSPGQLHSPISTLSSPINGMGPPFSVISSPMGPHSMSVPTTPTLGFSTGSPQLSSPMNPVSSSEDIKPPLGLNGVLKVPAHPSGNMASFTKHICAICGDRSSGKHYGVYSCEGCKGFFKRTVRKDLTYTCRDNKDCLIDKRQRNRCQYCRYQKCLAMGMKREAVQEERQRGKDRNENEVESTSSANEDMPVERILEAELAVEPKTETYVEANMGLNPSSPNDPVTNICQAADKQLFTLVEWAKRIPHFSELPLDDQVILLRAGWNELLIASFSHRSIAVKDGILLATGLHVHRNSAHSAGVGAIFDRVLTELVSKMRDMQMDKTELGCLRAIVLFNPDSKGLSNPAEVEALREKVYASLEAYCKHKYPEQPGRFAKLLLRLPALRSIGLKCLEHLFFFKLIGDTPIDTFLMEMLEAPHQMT
Summary of the method: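 HEK293T protein-fragment complementation of Nurr1 and RXRα fused to reporter fragments; compounds 24 h. Fluorescence gain from reconstituted reporter fitted versus DMSO.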

[5] = target: Peroxisome proliferator-activated receptor gamma (Homo sapiens) (UniProt P37231); experiment: OT_PPARg_PPARgSRC1_0480: Odyssey Thera (OT) 8-hour Protein-Complementation Assay for Peroxisome Proliferator-activated Receptor Gamma / SRC-1 Co-activator (AID 2283387);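 further: nuclear to cytoplasmic split Venus YFP fluorescence ratio reporting PPARg SRC-1 interaction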
Sequence of Peroxisome proliferator-activated receptor gamma (Homo sapiens) (P37231 whole entry, looked up, the tested form may be a part): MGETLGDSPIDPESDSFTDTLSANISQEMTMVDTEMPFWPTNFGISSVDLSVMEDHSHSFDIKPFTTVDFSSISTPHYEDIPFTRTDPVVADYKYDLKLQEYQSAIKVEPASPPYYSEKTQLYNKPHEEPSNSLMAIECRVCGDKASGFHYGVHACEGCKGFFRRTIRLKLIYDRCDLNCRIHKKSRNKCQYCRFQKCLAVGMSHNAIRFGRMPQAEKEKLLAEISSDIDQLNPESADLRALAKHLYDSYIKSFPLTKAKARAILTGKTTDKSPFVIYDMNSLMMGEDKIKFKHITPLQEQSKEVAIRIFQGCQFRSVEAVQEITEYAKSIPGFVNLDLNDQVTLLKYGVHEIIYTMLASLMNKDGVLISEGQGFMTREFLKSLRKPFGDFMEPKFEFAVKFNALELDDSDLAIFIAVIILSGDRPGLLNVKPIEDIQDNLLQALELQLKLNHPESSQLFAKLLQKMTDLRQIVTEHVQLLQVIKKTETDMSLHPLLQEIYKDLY
Summary of the method: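 Protein-fragment complementation in HEK293T: Venus YFP halves (residues 1-158, 159-239, mutated to IFP1/IFP2) fused to PPARg/SRC-1. 8 h exposure; N/C ratio at 488 nm; DMSO negative control.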

[6] = target: Agonist Androgen Response Element (ARE), AR (gene 367) (UniProt P10275); experiment: OT_AR_ARELUC_AG_1440: Odyssey Thera (OT) 24-hour CHO-K1 Luciferase Assay for Agonist Androgen Response Element (ARE) (AID 2283379)
Sequence of Agonist Androgen Response Element (ARE), AR (gene 367) (P10275 whole entry, looked up): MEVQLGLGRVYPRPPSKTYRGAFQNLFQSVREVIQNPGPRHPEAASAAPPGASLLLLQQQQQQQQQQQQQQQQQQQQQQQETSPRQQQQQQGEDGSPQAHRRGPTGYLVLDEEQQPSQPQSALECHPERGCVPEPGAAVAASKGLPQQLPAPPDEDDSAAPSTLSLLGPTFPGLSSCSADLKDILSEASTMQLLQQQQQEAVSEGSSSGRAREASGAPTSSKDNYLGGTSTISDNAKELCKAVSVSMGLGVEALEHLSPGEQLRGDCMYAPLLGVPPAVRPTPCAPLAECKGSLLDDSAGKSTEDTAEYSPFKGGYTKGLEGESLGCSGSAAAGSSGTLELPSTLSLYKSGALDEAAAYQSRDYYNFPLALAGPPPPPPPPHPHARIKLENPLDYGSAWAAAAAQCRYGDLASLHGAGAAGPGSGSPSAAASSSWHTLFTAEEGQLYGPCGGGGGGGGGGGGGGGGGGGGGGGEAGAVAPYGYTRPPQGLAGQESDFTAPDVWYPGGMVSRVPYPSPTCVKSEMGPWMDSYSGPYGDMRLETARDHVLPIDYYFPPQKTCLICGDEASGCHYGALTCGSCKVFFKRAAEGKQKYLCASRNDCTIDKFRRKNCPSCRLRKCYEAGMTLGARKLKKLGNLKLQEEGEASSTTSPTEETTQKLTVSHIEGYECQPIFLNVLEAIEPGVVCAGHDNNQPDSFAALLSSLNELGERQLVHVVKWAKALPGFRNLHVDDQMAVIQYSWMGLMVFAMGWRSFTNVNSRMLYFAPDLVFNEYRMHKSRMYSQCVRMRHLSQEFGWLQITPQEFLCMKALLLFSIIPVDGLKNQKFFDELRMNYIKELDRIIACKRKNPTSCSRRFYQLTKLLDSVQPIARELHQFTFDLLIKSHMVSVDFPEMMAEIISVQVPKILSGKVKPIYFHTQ
Summary of the method: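 Agonist mode, 24 h exposure in CHO-K1 ARE-luciferase cells; values reflect luminescence induction over vehicle.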

[7] = target: Estrogen receptor beta (Homo sapiens) (UniProt Q92731); experiment: OT_ER_ERbERb_1440: Odyssey Thera (OT) 24-hour HEK293T Protein-Complementation Assay for Estrogen Receptor-beta/-beta Homodimer (AID 2283380);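 further: fluorescence gain from ER beta LBD homodimer complementation read by laser scanning cytometry; scored as signal increase over DMSO baseline for both agonists and antagonists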
Sequence of Estrogen receptor beta (Homo sapiens) (Q92731 whole entry, looked up, the tested form may be a part): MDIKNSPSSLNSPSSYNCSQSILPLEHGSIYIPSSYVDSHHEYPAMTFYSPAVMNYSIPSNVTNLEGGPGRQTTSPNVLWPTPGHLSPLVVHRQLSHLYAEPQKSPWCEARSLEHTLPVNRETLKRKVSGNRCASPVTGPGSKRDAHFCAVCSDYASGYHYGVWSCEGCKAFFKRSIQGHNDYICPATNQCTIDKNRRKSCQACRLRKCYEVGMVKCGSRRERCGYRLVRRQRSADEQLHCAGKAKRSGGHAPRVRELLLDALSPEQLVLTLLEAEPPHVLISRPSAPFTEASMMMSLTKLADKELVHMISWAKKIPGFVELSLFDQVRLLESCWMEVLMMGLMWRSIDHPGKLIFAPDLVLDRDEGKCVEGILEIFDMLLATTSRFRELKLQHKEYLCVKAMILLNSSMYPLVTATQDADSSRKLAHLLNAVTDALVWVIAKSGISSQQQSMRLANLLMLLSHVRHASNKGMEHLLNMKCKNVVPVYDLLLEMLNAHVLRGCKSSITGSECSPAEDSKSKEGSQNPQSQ
Summary of the method: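 Fluorescence increase, nuclear for agonists or whole-cell for antagonists, relative to DMSO vehicle, quantified by laser scanning cytometer after fixation and Draq5 staining. Readout from 24 h treatment of HEK293T cells carrying complementation-paired ER beta LBD (aa 310-547).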

[8] = target: Bile acid receptor (Homo sapiens) (UniProt Q96RI1); experiment: OT_FXR_FXRSRC1_0480: Odyssey Thera (OT) 8-hour HEK293T Protein-Complementation Assay for Farnesoid X receptor/SRC-1 Co-activator (AID 2283383)
Sequence of Bile acid receptor (Homo sapiens) (Q96RI1 whole entry, looked up, the tested form may be a part): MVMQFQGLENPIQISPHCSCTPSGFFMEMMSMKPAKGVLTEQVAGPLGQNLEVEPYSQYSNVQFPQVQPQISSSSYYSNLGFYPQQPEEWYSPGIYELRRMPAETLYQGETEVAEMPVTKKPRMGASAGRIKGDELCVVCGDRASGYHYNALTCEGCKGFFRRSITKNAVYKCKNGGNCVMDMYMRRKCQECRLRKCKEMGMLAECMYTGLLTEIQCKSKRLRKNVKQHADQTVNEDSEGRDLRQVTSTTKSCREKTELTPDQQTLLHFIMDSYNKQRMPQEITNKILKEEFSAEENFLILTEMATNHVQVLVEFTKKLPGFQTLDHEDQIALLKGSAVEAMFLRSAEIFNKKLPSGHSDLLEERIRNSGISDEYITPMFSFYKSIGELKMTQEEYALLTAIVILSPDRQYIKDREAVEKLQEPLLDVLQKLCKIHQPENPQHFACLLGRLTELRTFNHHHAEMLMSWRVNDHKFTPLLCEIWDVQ
Summary of the method: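 HEK293T protein-fragment complementation assay: FXR and SRC-1 coactivator are fused to reporter fragments, and their interaction restores a fluorescent reporter. Readout was taken 8 h after dosing, with gain of signal fit relative to DMSO.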

[9] = target: Bile acid receptor (Homo sapiens) (UniProt Q96RI1); experiment: OT_FXR_FXRSRC1_1440: Odyssey Thera (OT) 24-hour HEK293T Protein-Complementation Assay for Farnesoid X receptor/SRC-1 Co-activator (AID 2283384)
Summary of the method: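 HEK293T cells, 24 h after chemical dosing. FXR–SRC-1 coactivator interaction read as fluorescence from protein-fragment complementation of a split reporter. Gain of signal fitted against DMSO baseline.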

[10] = target: Retinoic acid receptor RXR-alpha (Homo sapiens) (UniProt P19793); experiment: OT_NURR1_NURR1RXRa_0480: Odyssey Thera (OT) 8-hour HEK293T Protein Complementation Assay for Nurr1/retinoid X receptor (RXR) (AID 2283385)
Summary of the method: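 HEK293T cells expressing Nurr1 and RXRα fused to reporter fragments (protein-fragment complementation); fluorescence measured 8 h after dosing. Gain of signal fitted relative to DMSO.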

Measured: AC50

N#Cc1ccc(C2CCCc3cncn32)cc1 (configuration not stated)
active: [2] 18.2 µM | [3] 15.8 µM
inactive: [1] | [4] | [5]

CCC[Si](OC)(OC)OC
not listed: [1] | [2] | [5]
inactive: all other assays above

CN(C)Cc1cc(CN(C)C)c(O)c(CN(C)C)c1
inactive: [6] | [3] | [9] | [5]

CC(C)(c1ccccc1)c1ccc(Nc2ccc(C(C)(C)c3ccccc3)cc2)cc1
inactive: [1] | [3] | [10] | [5]

CCCCCCCCCCCCCC(=O)OC(C)C
active: [6] 3.48 µM
not listed: [1] | [9]
inactive: all other assays above

O=c1c(O)c(-c2ccc(O)cc2O)oc2cc(O)cc(O)c12
inactive: [1] | [2] | [3] | [10] | [5]

CC(C)=CCCC(C)=CC#N
inactive: [1] | [3] | [8] | [10] | [5]

C=C[Si](OCCOC)(OCCOC)OCCOC
inactive: [3] | [8]
active: [1] 10.5 µM

CCCCC/C=C\C/C=C\CCCCCCCC(=O)O
inactive: [2] | [3] | [8] | [9] | [10]
active: [1] 35.8 µM | [5] 12.7 µM

C=C1C[C@H]2[C@@H]3C=C(C)C4=CC(=O)CC[C@]4(C)[C@H]3CC[C@]2(C)[C@@]1(OC(C)=O)C(C)=O
active: [1] 29.2 µM | [6] 0.0079 µM | [10] 27.5 µM | [4] 49.5 µM
inactive: [7] | [2] | [3] | [5]

N#Cc1ccc(C(c2ccc(C#N)cc2)n2cncn2)cc1
not listed: [1] | [5]
inactive: all other assays above

CC(=O)OCc1ccccc1
inactive: [6] | [7] | [3] | [10]

COc1ccc(-c2coc3cc(O)cc(O)c3c2=O)cc1
active: [7] 2.61 µM | [2] 8.5 µM | [3] 12.4 µM
inactive: [1]

CC(=O)OC1CCCCC1C(C)(C)C (configuration not stated)
inactive: [6] | [7] | [2] | [3] | [10] | [5]

CCCCCCCOC(=O)c1ccc(O)cc1
inactive: [1] | [5]
active: [7] 5.06 µM | [2] 3.39 µM | [3] 3.08 µM

O=C(OCc1ccccc1)c1ccc(O)cc1
active: [1] 1.08 µM | [7] 5.67 µM | [8] 50 µM | [9] 50 µM
inactive: [3] | [10] | [5]

COC(OC)(C(=O)c1ccccc1)c1ccccc1
active: [1] 6.88 µM

COc1ccc(C(=O)c2ccccc2)c(O)c1
inactive: [6] | [3] | [8] | [9] | [10]
active: [7] 57.8 µM

C[Si](C)(C)N[Si](C)(C)C
inactive: [1] | [7] | [2] | [3]

O=C(O)c1ccc2c(c1)C(=O)OC2=O
active: [3] 22.6 µM
not listed: [1] | [8]
inactive: all other assays above

c1ccc(Nc2cccc3ccccc23)cc1
active: [7] 37.3 µM | [10] 77.5 µM | [4] 82 µM
inactive: [1] | [2] | [3] | [5]

CC(CCC(=O)O)(c1ccc(O)cc1)c1ccc(O)cc1
inactive: [8] | [9] | [10]
active: [1] 6.23 µM | [7] 52.3 µM | [2] 47.1 µM | [3] 35.7 µM

CCCCCCCCCCCCc1ccc(O)cc1
active: [7] 0.981 µM | [2] 0.444 µM | [3] 0.612 µM
inactive: [1]

Cc1c(C(=O)c2c[nH]n(C)c2=O)ccc(S(C)(=O)=O)c1C1=NOCC1
inactive: [6] | [7] | [2] | [3] | [10]

CCCCCCCCCCCCCCCCCCOS(=O)(=O)O
active: [7] 12.6 µM
not listed: [4] | [6] | [10]
inactive: all other assays above

Oc1ccc(-c2ccccc2)c(Cl)c1
inactive: [1] | [6] | [3] | [10]
active: [7] 18.1 µM | [2] 91 µM

CC(C)(C)NC(=O)[C@H]1CC[C@H]2[C@@H]3CC[C@H]4NC(=O)C=C[C@]4(C)[C@H]3CC[C@]12C
inactive: [1] | [2] | [8]
active: [9] 3.77 µM

COc1cc(O)c(C(=O)c2ccccc2)cc1S(=O)(=O)O
inactive: [6] | [7] | [3] | [4]

Cc1ccc(C)c(OCCCC(C)(C)C(=O)O)c1
inactive: [6] | [7] | [2] | [3] | [8] | [9]

CO[Si](C)(C)OC
inactive: [1] | [7] | [3] | [10] | [5]

CCCCCCCCCC(C)=O
inactive: [6] | [7] | [3] | [5]

CCc1cccc(C)c1N
inactive: [6] | [2] | [3] | [10] | [5]

CCCC(CC)c1ccccc1 (configuration not stated)
inactive: [7] | [2] | [3] | [10]

Nc1ccc(C(=O)O)cc1
inactive: [7] | [3] | [8] | [9] | [10] | [5]

CC(C)COC(=O)CC(C(=O)OCC(C)C)S(=O)(=O)O (configuration not stated)
inactive: [7] | [2] | [3] | [4]
